Source: PubChem BioAssay (NCI)
“And” between values parts separate entries of the source, which are not always exact repeats. Identical values can stand only once. About 83,000 compounds went through this panel and 20% of them were active in at least one assay; those are over-represented in the sample as a whole.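 In brief: 96-well plates, 48 h treatment, single concentration, percent growth endpoint.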 Unmarked numbers belong to inactive results. The source made the active and inactive calls. The calls were made as follows: active = growth percent below 10; inactive = the rest.

Test system: HL-60(TB) leukemia
Experiment: NCI-60 one-dose screen, 48 h (100 = growth as untreated, 0 = no growth, -100 = all killed)
Details: 10 µM unless noted

Row | SMILES | growth
1 | O[C@@H]1Cc2ccc3ccccc3c2N[C@H](c2ccoc2)C1 | 105%
2 | CCc1onc(-c2ccc(OC)cc2)c1-c1ccccc1OCCN(CC)CC | 82.6%
3 | COc1ccc2c(c1)C(C)Cc1c(ncnc1-n1c(C)nc3ccccc31)N2C (stereo not given) | 1.95% (active)
4 | O=C(Nc1ccc(F)cc1F)c1cc(F)ccc1O | -25.4% (active)
5 | O=C1c2c(c3c4ccc(Br)cc4oc3c3[nH]c4ccccc4c23)C(=O)N1O | 25%
6 | COc1nc(N(C)O)nc(N(C)O)n1 | 50.4%
7 | COc1cc(/C=C/c2ccccc2)cc(OC)c1 | 96.2%
8 | COc1ccc(/C=N/C2=C(C#N)C(c3ccccc3[N+](=O)[O-])c3ccc4ccccc4c3O2)cc1 (stereo not given) | 100%
9 | COC(=O)c1c2c(c(C)[n+]([O-])c1C)C(=O)C=C(NCc1ccc(F)cc1)C2=O | -29.4% (active)
10 | CC(C)CC(CC1=CCC2CC1C2(C)C)C1=C(O)C(C)(C)C(=O)C(C)(C)C1=O (stereo not given) | -45.3% (active)
11 | COCCCNC1=C(C#N)C(=O)NC(c2cccs2)S1 (stereo not given) | 145%
12 | Cc1sc2nc(NCCc3c[nH]c4ccc(Cl)cc34)[nH]c(=O)c2c1C | 7.05% (active)
13 | COC(=O)CC[C@@H]1O[C@@H](c2cccc(C(F)(F)F)c2)[C@@H](O)[C@H]1O | 105%
14 | CCN1CCN(Cc2ccc(NC(=O)c3cccc(C#Cc4cccc5[nH]nc(N)c45)c3)cc2C(F)(F)F)CC1 | -54.1% (active)
15 | COc1cc(/C=C/C(C)=O)ccc1O | 81% and 77.8%
16 | COc1cc(C)c(C2C(C#N)=C(N)Oc3n[nH]c(-c4cccs4)c32)cc1C(C)C (stereo not given) | 66.2%
17 | Cc1nc2ccc(-n3ncc(C(=O)c4cc5ccccc5[nH]4)c3N)cc2[nH]1 | 36.5%
18 | O=C(NNc1ccccc1)OCc1ccccc1 | 5.98% (active)
19 | COc1ccc(/C=N\NC(=O)CN2CCN(c3cc4c(cc3F)c(=O)c(C(=O)N/N=C/c3ccc(OC)c(OC)c3)cn4C3CC3)CC2)cc1OC | 1.29% (active)
20 | NC(Cc1ccccc1)C(=O)NC(Cc1ccccc1)C(=O)O (stereo not given) | 105% and 102%
21 | COCCc1ccc(OCC(O)CNC(C)C)cc1 (stereo not given) | 94.2%
22 | Nc1ccc2c(c1)Cc1cc(N)c(Br)cc1-2 | 86.4%
23 | CCOC(=S)SCc1ccc(Cl)cc1 | 65.8%
24 | CCOc1ccc(NC(=S)N2CCC(CCCC3CCN(C(=S)Nc4ccc(OCC)cc4)CC3)CC2)cc1 | 68.9%
25 | O=C(CCCn1c2c(sc3ccccc32)c(=O)n2nnc(-c3ccccc3)c12)NCCc1cnc[nH]1 | 82.4%
